Laboratory results taken from PubChem BioAssay (NCI).
Compounds without any hit were thinned out: in the full panel of roughly 79,000, 15% have a hit. Activity calls are given as the source filed them. Cut-off read from the data, not from the text of the source: active = growth inhibition above about 70%; inactive = the rest.

Columns and labels:
[1] = NCI Yeast Anticancer Drug Screen. Data for the rad52 strain (AID 147);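 note: 0% = growth of vehicle-treated control cultures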; conditions: S. cerevisiae rad52 mutant growth inhibition, active compounds read high
Summary of the method: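 Measured: yeast growth inhibition. System: strain with a defined DNA damage repair alteration. Reference: vehicle-treated control cultures.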

[2] = NCI Yeast Anticancer Drug Screen. Data for the wt1 strain (AID 149);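 note: 0% = growth of vehicle-treated wt1 cultures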; conditions: S. cerevisiae wt1 strain (SPY 50644) growth inhibition, active compounds read high
Summary of the method: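 Using yeast strain wt1, compound-induced growth inhibition was determined against vehicle-treated cultures.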

[3] = NCI Yeast Anticancer Drug Screen. Data for the rad50EPP+ strain (AID 151);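 note: 0% = growth of vehicle-treated control cultures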; conditions: S. cerevisiae rad50 mutant strain, active compounds read high
Summary of the method: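 One strain with a rad50 alteration (rad50EPP+) was compound-treated, its growth then compared to that of vehicle controls.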

[4] = NCI Yeast Anticancer Drug Screen. Data for the mgt1 strain (AID 153); conditions: S. cerevisiae mgt1 mutant growth inhibition, active compounds read high
Summary of the method: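 After exposure of the mgt1 yeast mutant to compound, growth was measured and reported as inhibition compared with vehicle controls.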

[5] = NCI Yeast Anticancer Drug Screen. Data for the rad50 strain (AID 155);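 note: 0% = growth of vehicle-only cultures of the same strain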; conditions: S. cerevisiae rad50 strain growth inhibition, active compounds read high
Summary of the method: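 Relative growth inhibition (compound vs vehicle) was measured in yeast with a defined repair-gene alteration.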

[6] = NCI Yeast Anticancer Drug Screen. Data for the mec2-1 strain (AID 157); conditions: S. cerevisiae mec2-1 strain, active compounds read high
Summary of the method: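 Test agents were screened against the mec2-1 yeast strain, with defined DNA repair or cell cycle alteration. Growth was scored as inhibition against vehicle-only controls.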

[7] = NCI Yeast Anticancer Drug Screen. Data for the rad14 strain (AID 159);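 note: 0% = growth of vehicle-treated control cultures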; conditions: S. cerevisiae rad14 strain growth inhibition, active compounds read high
Summary of the method: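 Screen for anticancer potential: a yeast strain altered in DNA damage repair is grown with compound, and reduced growth is quantified against vehicle controls.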

[8] = NCI Yeast Anticancer Drug Screen. Data for the sgs1 mgt1 strain (AID 161);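 note: 0% = growth of cultures given vehicle only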; conditions: S. cerevisiae sgs1 mgt1 strain, active compounds read high
Summary of the method: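 Genetically altered yeast, compound exposure, growth inhibition relative to vehicle.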

[9] = NCI Yeast Anticancer Drug Screen. Data for the CLN2oe strain (AID 163);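 note: 0% = growth of vehicle-only control cultures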; conditions: S. cerevisiae CLN2oe strain, active compounds read high
Summary of the method: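 Here, growth inhibition in a cell-cycle-altered yeast strain after compound exposure was quantified against vehicle control growth.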

[10] = NCI Yeast Anticancer Drug Screen. Data for the cln2 rad14 strain (AID 165);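 note: 0% = growth equal to vehicle treated cultures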; conditions: S. cerevisiae cln2 rad14 strain, active compounds read high
Summary of the method: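 Growth of compound-exposed yeast (cln2 rad14 genotype) measured and expressed as inhibition relative to vehicle.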

[11] = NCI Yeast Anticancer Drug Screen. Data for the bub3 strain (AID 167); conditions: S. cerevisiae bub3 mutant strain, active compounds read high
Summary of the method: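 Screening used yeast with an engineered genetic alteration affecting cell cycle control. Compound-exposed cultures were compared with vehicle cultures, and reduced growth was taken as inhibition.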

[12] = NCI Yeast Anticancer Drug Screen. Data for the wt2 strain (AID 169);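 note: 0% = growth of vehicle-treated yeast cultures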; conditions: S. cerevisiae wt2 strain growth inhibition, active compounds read high
Summary of the method: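 Genetically defined yeast strains from a DNA-repair/cell-cycle panel were used. Compound-exposed yeast growth was measured, and the inhibition was calculated relative to vehicle treatment.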

[13] = NCI Yeast Anticancer Drug Screen. Data for the mlh1 strain (AID 171);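 note: 0% = growth of vehicle-treated control cultures of the same strain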; conditions: S. cerevisiae mlh1 strain growth inhibition, active compounds read high
Summary of the method: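 Here the genetically defined yeast mutant is grown with each compound, and the extent to which its growth falls below that of vehicle-exposed cells is reported.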

[14] = NCI Yeast Anticancer Drug Screen. Data for the sgs1 strain (AID 173);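 note: 0% = growth of vehicle-only control cultures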; conditions: S. cerevisiae sgs1 mutant, active compounds read high
Summary of the method: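 Relative growth inhibition, referenced to vehicle, was determined in a yeast strain with a defined alteration affecting DNA damage repair or cell cycle control after compound exposure.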

[15] = NCI Yeast Anticancer Drug Screen. Data for the mlh1 rad18 strain (AID 175); conditions: S. cerevisiae mlh1 rad18 strain growth inhibition, active compounds read high
Summary of the method: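 In this whole-cell yeast screen, a strain with altered DNA damage repair is challenged with compound, and its growth is measured against matched vehicle-treated controls.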

[16] = NCI Yeast Anticancer Drug Screen. Data for the rad18 strain (AID 177); conditions: S. cerevisiae rad18 mutant growth inhibition, active compounds read high
Summary of the method: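 Screen uses a yeast strain with a defined lesion in DNA damage repair; compound effect is read as loss of growth compared to untreated vehicle cultures.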

[17] = at 5.0 µM (retest, dose inferred, filed as 0.5)
[18] = at 50.0 µM (retest, dose inferred, filed as 5.0)

Measured: growth inhibition

CCOC(=O)CC1(C)/C(=N\Nc2ccc([N+](=O)[O-])cc2[N+](=O)[O-])CCC2C1CCC1(C)C(C(C)CCCC(C)C)CCC21 (stereo unspecified)
active: [5]; [17] 92% | [5]; [18] 90%
inactive: [1]; at 1.2 µM 0% | [1]; at 3.7 µM 0% | [1]; at 11.0 µM 0% | [1]; at 33.0 µM 1% | [1]; at 100.0 µM -2% | [2]; at 1.2 µM 0% | [2]; at 3.7 µM -1% | [2]; at 11.0 µM -1% | [2]; at 33.0 µM -1% | [2]; at 100.0 µM -3% | [3]; at 1.2 µM -2% | [3]; at 3.7 µM -1% | [3]; at 11.0 µM -2% | [3]; at 33.0 µM -2% | [3]; at 100.0 µM 1% | [4]; at 1.2 µM -1% | [4]; at 3.7 µM -3% | [4]; at 11.0 µM -2% | [4]; at 33.0 µM -1% | [4]; at 100.0 µM -5% | [5]; at 1.2 µM 1% | [5]; at 3.7 µM 2% | [5]; at 11.0 µM 3% | [5]; at 33.0 µM 0% | [5]; at 50.0 µM -50.5% | [5]; at 100.0 µM -1% | [6]; at 1.2 µM -4% | [6]; at 3.7 µM -4% | [6]; [17] 10% | [6]; at 11.0 µM -5% | [6]; at 33.0 µM -1% | [6]; [18] 10% | [6]; at 50.0 µM -6.8% | [6]; at 100.0 µM -5% | [7]; at 1.2 µM 0% | [7]; at 3.7 µM -2% | [7]; at 11.0 µM -4% | [7]; at 33.0 µM -3% | [7]; at 100.0 µM -3% | [8]; [17] 6% | [8]; [18] 4% | [8]; at 50.0 µM -26.4% | [9]; at 1.2 µM -2% | [9]; at 3.7 µM -4% | [9]; at 11.0 µM 6% | [9]; at 33.0 µM -2% | [9]; at 100.0 µM -5% | [10]; [17] 7% | [10]; [18] -3% | [10]; at 50.0 µM -21.4% | [11]; at 1.2 µM -1% | [11]; at 3.7 µM -3% | [11]; [17] -10% | [11]; at 11.0 µM -5% | [11]; at 33.0 µM -3% | [11]; [18] -11% | [11]; at 50.0 µM -1.1% | [11]; at 100.0 µM -5% | [12]; at 1.2 µM 0% | [12]; at 3.7 µM 1% | [12]; at 11.0 µM 0% | [12]; at 33.0 µM -1% | [12]; at 100.0 µM -1% | [13]; at 1.2 µM -1% | [13]; at 3.7 µM -3% | [13]; at 11.0 µM -2% | [13]; at 33.0 µM -3% | [13]; at 100.0 µM -3% | [14]; at 1.2 µM -1% | [14]; at 3.7 µM -3% | [14]; at 11.0 µM -2% | [14]; at 33.0 µM -1% | [14]; at 100.0 µM -2% | [15]; [17] 4% | [15]; [18] 2% | [15]; at 50.0 µM 0.05% | [16]; at 1.2 µM -2% | [16]; at 3.7 µM -5% | [16]; at 11.0 µM -3% | [16]; at 33.0 µM -5% | [16]; at 100.0 µM -4%

C/C(=N\Sc1ccccc1)c1ccccc1O
inactive: [1]; at 1.2 µM 1% | [1]; at 3.7 µM 4% | [1]; at 11.0 µM 2% | [1]; at 33.0 µM 21% | [2]; at 1.2 µM -3% | [2]; at 3.7 µM -4% | [2]; at 11.0 µM -4% | [2]; at 33.0 µM 4% | [2]; at 100.0 µM 64% | [3]; at 1.2 µM 3% | [3]; at 3.7 µM 5% | [3]; at 11.0 µM 9% | [3]; at 33.0 µM 35% | [4]; at 1.2 µM 2% | [4]; at 3.7 µM -2% | [4]; at 11.0 µM -1% | [4]; at 33.0 µM 8% | [4]; at 100.0 µM 62% | [5]; at 1.2 µM -3% | [5]; at 3.7 µM -4% | [5]; [17] -144% | [5]; at 11.0 µM 7% | [5]; at 33.0 µM 16% | [6]; at 1.2 µM -1% | [6]; at 3.7 µM 2% | [6]; [17] -48% | [6]; at 11.0 µM -11% | [6]; at 33.0 µM -1% | [6]; [18] -4% | [6]; at 50.0 µM 51.5% | [6]; at 100.0 µM 62% | [7]; at 1.2 µM -4% | [7]; at 3.7 µM -9% | [7]; at 11.0 µM -5% | [7]; at 33.0 µM 9% | [7]; at 100.0 µM 63% | [8]; [17] -63% | [8]; [18] 49% | [8]; at 50.0 µM 33.5% | [9]; at 1.2 µM 2% | [9]; at 3.7 µM -1% | [9]; at 11.0 µM 2% | [9]; at 33.0 µM 1% | [9]; at 100.0 µM 39% | [10]; [17] -59% | [10]; [18] -38% | [10]; at 50.0 µM 11.5% | [11]; at 1.2 µM 0% | [11]; at 3.7 µM 2% | [11]; [17] -62% | [11]; at 11.0 µM -1% | [11]; at 33.0 µM 5% | [11]; [18] 55% | [11]; at 50.0 µM 49.2% | [11]; at 100.0 µM 53% | [12]; at 1.2 µM 1% | [12]; at 3.7 µM 2% | [12]; at 11.0 µM 1% | [12]; at 33.0 µM 0% | [12]; at 100.0 µM 62% | [13]; at 1.2 µM 2% | [13]; at 3.7 µM 3% | [13]; at 11.0 µM -2% | [13]; at 33.0 µM 13% | [14]; at 1.2 µM 1% | [14]; at 3.7 µM 4% | [14]; at 11.0 µM 10% | [14]; at 33.0 µM 35% | [15]; [17] -115% | [15]; [18] 59% | [16]; at 1.2 µM -2% | [16]; at 3.7 µM 0% | [16]; at 11.0 µM 4% | [16]; at 33.0 µM 21%
active: [1]; at 100.0 µM 85% | [3]; at 100.0 µM 91% | [5]; [18] 71% | [5]; at 50.0 µM 79% | [5]; at 100.0 µM 90% | [13]; at 100.0 µM 79% | [14]; at 100.0 µM 91% | [15]; at 50.0 µM 94.2% | [16]; at 100.0 µM 90%
